In PubChem BioAssay one finds outcome data, which are given here for 34 compounds.

Entries with a potency or affinity are not part of this list. Active and inactive are the calls of the source.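 The calls were made as follows: active = a fitted half-maximal concentration no higher than twice the top valid tested dose, with signal falling as cells die; inconclusive = flat curve between -70% and -30%, or poor fit; inactive = the rest, including signal rising instead of falling.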

The assay can be described thus: HeLa cell cytotoxicity, dose response, cytotoxicity control, ATP luminescence, cherry-pick samples (AID 687004). The following applies: HeLa viability, ATP luminescence (CellTiter-Glo), 48 h; series mostly up to 26 µM. On the technique in general: Cellular ATP, detected with luciferase, serves as a proxy for viable cell number.
With `C[C@@H](NC(=O)C[C@H]1CC[C@@H](NC(=O)Cc2ccccn2)[C@@H](CO)O1)c1ccccc1`, the result was inactive.

For `CC(=O)N1CCN(c2ccc(NC(=S)NC(=O)c3ccc(C)c([N+](=O)[O-])c3)cc2)CC1`, the result was inactive.

As to `CO[C@H](CN(C)Cc1ccc2c(c1)OCO2)[C@@H](C)CN(C(=O)c1ccccc1)[C@@H](C)CO`, the call was inactive.

For `CN1C(=O)c2cc(NC(=O)NC3CCCC3)ccc2OC[C@H]2O[C@@H](CC(=O)NCC3CC3)CC[C@@H]21`, the outcome was inactive.

Turning to `COc1cccc(S(=O)(=O)Nc2ccc3c(c2)[C@@H]2C[C@@H](CC(=O)NCc4cccc(F)c4)O[C@H](CO)[C@@H]2O3)c1`, the call was inactive.

Consider `COc1ccccc1NC(=O)N[C@@H]1CC[C@H](CCn2cc(-c3ccccc3OC)nn2)O[C@H]1CO`, for which the result was inactive.

As for `O=C(NC1CCCC1)N1CCCCN2[C@H](CO)[C@@H](c3ccc(-c4cncnc4)cc3)[C@H]2C1`, the compound was classed as inactive.

For the compound `C[C@H](O)C#Cc1cnc2c(c1)C(=O)N([C@@H](C)CO)C[C@@H](C)[C@@H](CN(C)C(=O)Cc1ccncc1)O2`, the compound was called inactive.

Consider `COc1cccc(S(=O)(=O)N(C)C[C@@H]2Oc3ncc(-c4cccc(F)c4)cc3C(=O)N([C@H](C)CO)C[C@@H]2C)c1`, for which the call was inactive.

For `Cc1nnc(NC(=O)CSc2ncnc3c2cnn3-c2ccccc2C)s1`, the compound was called inactive.

With `CC(C)NC(=O)Nc1ccc2c(c1)CC(=O)N([C@H](C)CO)C[C@@H](C)[C@H](CN(C)Cc1ccc3c(c1)OCO3)O2`, the result was inactive.

As for `CC(C)NC(=O)NCC[C@@H]1CC[C@@H](NC(=O)CN(C)C)[C@@H](CO)O1`, the result was inactive.

For `Cc1cc(C)c(N2CCCC2C(=O)Nc2cccc(C(F)(F)F)c2)c(C)c1` (centres undefined), the result was inactive.

Regarding `CO[C@H]1CN(C)C(=O)c2cc(NS(=O)(=O)c3ccc(C)cc3)ccc2OC[C@@H](C)N(C(=O)NC(C)C)C[C@@H]1C`, the call was inactive.

Regarding `COc1ccccc1NC(=O)N[C@H]1CC[C@@H](CCn2cc(-c3ccccc3OC)nn2)O[C@@H]1CO`, the compound was called inactive.

As to `C[C@@H]1CN([C@@H](C)CO)C(=O)c2cccc(NS(=O)(=O)c3ccc(F)cc3)c2O[C@H]1CN(C)S(=O)(=O)c1ccc(Cl)cc1`, the compound was classed as inactive.

Consider `C[C@H]1CCCCO[C@H](CN(C)C(=O)c2ccncc2)[C@@H](C)CN([C@@H](C)CO)C(=O)c2cc(NC(=O)Cc3ccccc3)ccc2O1`, for which the compound was called inactive.

For the compound `CC(=O)NC[C@H]1[C@@H](c2ccc(C3=CCCC3)cc2)[C@@H](CO)N1C(=O)NC(C)C`, the compound was called inactive.

Turning to `CCC(C)(C(=O)Nc1cccc(C)c1)N1CCC1=O` (centres undefined), the compound was classed as inactive.

Take `C[C@@H]1CCCCO[C@H](CN(C)C(=O)Nc2ccc(F)cc2)[C@H](C)CN([C@@H](C)CO)C(=O)c2cc(NS(=O)(=O)c3ccc(Cl)cc3)ccc2O1`: the outcome was inactive.

For the compound `O=C(C[C@@H]1CC[C@H](NC(=O)Cc2ccccn2)[C@H](CO)O1)NCCc1ccccc1`, the compound was called inactive.

On to `O=C(Nc1cccc(F)c1)N[C@H]1CC[C@@H](CCNS(=O)(=O)c2cccc(Cl)c2)O[C@@H]1CO`, for which the compound was called inactive.

Turning to `CCNC(=O)Nc1ccc2c(c1)C(=O)N(C)[C@H]1CC[C@H](CC(=O)N[C@@H](C)c3ccccc3)O[C@H]1CO2`, the compound was called inactive.

Take `Cc1cccc(C)c1NC(=O)CN1CCCC1`: the call was inactive.

As for `CN1CCN(C(=O)CN(c2ccc(I)cc2)S(=O)(=O)c2ccccc2)CC1`, the compound was called inactive.

Regarding `C[C@@H]1CN([C@@H](C)CO)S(=O)(=O)c2ccc(C#Cc3ccc(F)cc3)cc2O[C@H]1CN(C)C(=O)NC1CCCC1`, the result was inactive.

With `CC(=O)NNC(=O)CSc1nnc(-c2ccccc2)c(-c2ccccc2)n1`, the outcome was inactive.

Turning to `CC(C)(C)C(=O)N1CCCC1C(=O)Nc1ccccc1` (centres undefined), the call was inactive.

As to `O=C(C[C@@H]1C[C@@H]2c3cc(NC(=O)Nc4ccc(F)cc4)ccc3O[C@@H]2[C@@H](CO)O1)NCC1CC1`, the call was inactive.

Turning to `C[C@H](CO)N1C[C@H](C)[C@H](CN(C)S(=O)(=O)c2ccc(F)cc2)Oc2ccc(NS(=O)(=O)c3ccc(Cl)cc3)cc2C1=O`, the result was inactive.

As to `COCCNC(=O)C[C@@H]1CC[C@H]2[C@@H](COC[C@H](O)CN2Cc2cccc(-c3ccncc3)c2)O1`, the outcome was inactive.

With `CC(C)NC(=O)Nc1cccc2c1O[C@H](CN(C)C)[C@H](C)CN([C@H](C)CO)C2=O`, the compound was classed as inactive.

Consider `COc1cccc(S(=O)(=O)N(C)C[C@H]2OCc3cnnn3CCCC(=O)N([C@H](C)CO)C[C@H]2C)c1`, for which the outcome was inactive.

As for `C[C@@H]1CN([C@@H](C)CO)C(=O)c2cccc(N(C)C)c2O[C@H]1CN(C)C(=O)Nc1ccc(C(F)(F)F)cc1`, the result was inactive.
